Hits are enriched below; roughly 8.3% of the tested compounds scored in any of these assays.
HCMV inh: blocks human cytomegalovirus replication | 410,000 compounds, 4.5% hits | AID 1259415 | HFF cells, HCMV-luciferase reporter, 72 h; stronger effect = lower value | activity change, negative = inhibition, % at 57.5 µM; in the data active means activity change below about -60%; inconclusive means no clear call, values can overlap the other calls; inactive means above about -39%
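Two compound doses tested in HFFs infected with HCMV-luciferase, MOI 1 PFU/cell, 72 h at 37C. Lysate luminescence read with OneGlo; data normalized against buffer-only and 10uM Salinomycin inhibitor controls.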
HCV inhibitor: HCV inhibition; 340,000 compounds, 3.4% hits; Potency, µM (highest dose often 41.8 µM), for the others: at the top dose activity change, negative = inhibition, usual class: inhibitors; Huh7.5.1 HCVcc-Cre infection, luciferase reporter, 44 h; further: potency means the concentration at half of the fitted maximal effect
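Reporter virus HCVcc-Cre (~0.5 moi) infects cells exposed to compound; seeding density 1,000 cells/well with 4 h settling beforehand. Luminescence, 15 sec read, taken 44 h post-infection following a 15 min RT substrate incubation.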
Lassa entry inh: Lassa virus entry inhibition. Lassa virus pseudotype entry inhibition, cell reporter. Potency, µM (titrated, usually from 37.9 µM), for the others: at the highest dose activity change, negative = inhibition, usual class: inhibitors. 300,000 compounds, 1.2% hits; calls by dose curve; tested in HEK293 cells; further: potency means the concentration at half of the fitted maximal effect; nearly all actives have a fitted effect of over 50% in size
Giardia FBPA inh: Giardia lamblia aldolase inhibition; A8B2U2; purified Giardia FBPA; Potency, µM (doses to about 59.6 µM), inactives show top-dose activity, negative = inhibition, hits mostly inhibitors; 290,000 compounds, 0.71% hits; further: potency means the concentration at half of the fitted maximal effect; nearly all actives have a fitted effect of over 55% in size
Target sequence (A8B2U2 whole entry, looked up): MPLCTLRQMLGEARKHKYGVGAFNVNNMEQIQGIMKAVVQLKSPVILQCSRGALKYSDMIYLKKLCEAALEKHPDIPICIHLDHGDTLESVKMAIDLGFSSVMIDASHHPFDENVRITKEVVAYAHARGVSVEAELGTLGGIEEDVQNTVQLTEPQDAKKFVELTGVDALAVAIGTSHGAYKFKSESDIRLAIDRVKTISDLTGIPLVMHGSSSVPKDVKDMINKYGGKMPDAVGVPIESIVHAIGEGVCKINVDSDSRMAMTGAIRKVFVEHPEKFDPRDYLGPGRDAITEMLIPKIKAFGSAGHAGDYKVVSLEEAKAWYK
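40 nM FBPA preincubated 10 min at RT with compound (up to 57.5 uM final), then substrate plus GAPDH/TPI/NAD/arsenate coupling and diaphorase/resazurin added. Fluorescence read after 20 min at RT, 525/598 nm.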
FMDV inh: blocks foot and mouth disease virus; FMDV antiviral cell-based qHTS; Potency, µM (top dose mostly 57.9 µM), for the others: top-dose activity change, negative = inhibition, actives largely listed as inhibitors; 410,000 compounds, 1.2% hits; AID 1159524; calls by dose curve; tested in HEK293T cells; further: read-out not given here; potency means the concentration at half of the fitted maximal effect; nearly all actives have a fitted effect of over 45% in size
Marburg entry inh: Marburg virus entry inhibition. Marburg virus pseudotyped entry inhibition, cell reporter. Potency, µM (series often up to 37.8 µM), without a hit: top-dose activity change, negative = inhibition, most hits filed as inhibitors. 300,000 compounds, 1.8% hits. AID 540276; calls by dose curve; tested in HEK293 cells; further: potency means the concentration at half of the fitted maximal effect
* marks the source's active call; other numbers are inactive results; u = inconclusive; x = no result shown; [ ] = remark or other dose. Unless noted, the call rests on the fitted dose curve; in most records, active means well fitted curve in the direction sought with a large enough effect; inconclusive means small, poorly fitted or top-dose-only effect, or another doubt; inactive means no such curve, though single readings can be large; an effect the other way counts as inactive or inconclusive. On the % scale 0 is the no-effect control and ±100 the full control effect.

SMILES	HCMV inh	HCV inhibitor	Lassa entry inh	Giardia FBPA inh	FMDV inh	Marburg entry inh
Cc1cc2cc(C(c3nnnn3C(C)(C)C)N(Cc3ccco3)CC3CCCO3)c(=O)[nH]c2cc1C (centres undefined)	-18	-24%	-4%	x	-3%	u
O=C(Nc1nc2c(Cl)cccc2s1)c1ccc(S(=O)(=O)N2CCc3ccccc32)cc1	-29	x	u	x	u	x
N#Cc1ccc(/C=C\c2nccc3c2[nH]c2ccccc23)cc1	-77*	u	15%	1%	0%	u
COCCNC(=O)C1(C(F)(F)F)C/C(=C/CCO)CCCO1 (centres undefined)	x	x	x	4%	x	x
O=C(Nc1ccncc1)c1ccc(Cl)c(S(=O)(=O)N2CCCCC2)c1	x	10µM*	u	x	u	u
Cc1cc(C)c2c(N)c(C(=O)Nc3ncc(C)s3)sc2n1	-86*	u	0.2µM*	-19%	5µM*	0.5µM*
O=C(NCCN1CCOCC1)c1cc2n(n1)[C@@H](C(F)(F)F)C[C@H](c1ccc(F)cc1)N2	x	x	x	x	x	28%
CC1=NN(c2ccccc2)C(=O)/C1=C\C=C\c1ccccc1	-98*	u	u	-13%	22µM*	u
Cc1ccc2oc(=O)c3cnn(CC(=O)N4CCN(c5cc(Cl)ccc5C)CC4)c3c2c1	1	x	9%[46.1 µM]	x	u	-3%[46.1 µM]
O=C(Nc1ccc(S(=O)(=O)N2CCCCCC2)cc1)c1ccc(Br)o1	u	u	9.2µM*	-5%	46%	u
Cc1nnn(C23C[C@@H]4C[C@@H](CC(C(=O)N5CCN(c6ccccc6)CC5)(C4)C2)C3)n1	-87*	u	x	7%	u	x
C=CCN1C(=O)NC(c2ccccc2)(C(F)(F)F)S/C1=C(\C#N)c1nnc(N2CCOCC2)n1-c1ccccc1 (centres undefined)	-25	u	-29%	-17%	32µM*	-28%
COc1ccc2cc(C(=O)N3CCN(Cc4ccc5c(c4)OCO5)CC3)[nH]c2c1	0	10µM*	u	x	-25%	u
Clc1ccc(CNc2ncnc3[nH]ncc23)cc1Cl	-34	-19%	7.1µM*	x	-21%	4µM*
CN1CCN(c2ncc3nc(-c4ccccc4)c(=O)n(C)c3n2)CC1	x	x	x	6%	10%	x
Cc1ccccc1-n1c(=O)c(C#N)cc2c(=O)n3ccccc3nc21	-24	8%	8%	0%	-18%	-3%
C/C(=N\NC(=O)c1ccc(N/N=C(\C)c2ccncc2)cc1)c1ccncc1	-39	u	-3%[46.1 µM]	-7%	-10%	1µM*
Cc1cc(C(=O)OCC(=O)N(C)c2ccccc2)ccc1[N+](=O)[O-]	-63*	-8%	-4%[46.1 µM]	5%	-12%	7%[46.1 µM]
Cc1ccccc1CN1C(=O)[C@@H]2Cc3c([nH]c4ccccc34)C(C)(C)N2C1=O	-4	x	x	x	u	x
Cc1cccn2c(=O)c3cc(C(=O)NC4CCCC4)c(=N)n(CC4CCCO4)c3nc12 (centres undefined)	-38	-1%	17%	4%	-7%	-1%[46.1 µM]
CCCCNC1=CC(=O)C(=O)c2ccccc21	-35	11µM*	u	-9%	35µM*	16µM*
O=S1(=O)N[C@H](Cc2ccccc2)COc2cc(N3CCOCC3)ccc21	11	x	x	x	x	x
c1ccc2c(c1)ncc1cccn12	4	-9%	13%	-4%	x	1%
Cc1ccc(CN(C)C(=O)c2cccc(S(=O)(=O)N3CCN(c4ccccc4)CC3)c2)cc1	-39	u	u	x	u	u
CC(C)OC(=O)c1cc(NC(=O)c2nn(C)cc2Br)cc(C(=O)OC(C)C)c1	12	u	5.2µM*	4%	0%	u
SMILES	HCMV inh	HCV inhibitor	Lassa entry inh	Giardia FBPA inh	FMDV inh	Marburg entry inh
Cc1ccc(N2CC(NC(=O)c3ccc(S(=O)(=O)N(C)C)cc3)CC2=O)cc1C (centres undefined)	35	x	6%[46.1 µM]	x	-27%	x
OC(COC(c1ccccc1)c1ccccc1)CN1CCN(c2ccccn2)CC1 (centres undefined)	-19	u	-23%	-1%	-5%	u
COc1ccc2sc(N(CCN(C)C)C(=O)/C=C/c3cccs3)nc2c1	-76*	16µM*	x	-8%	u	x
O=C1NC(=O)c2cc(Nc3ccccc3)c(Nc3ccccc3)cc21	x	x	u	-5%	x	23µM*
CCN=C1S/C(=C\c2cn(C(C)=O)nc2-c2ccccc2)C(=O)N1CC	20	10µM*	u	-1%	0%	u
COc1ccc2c(c1)CCc1c(C(=O)Nc3c(C)nn(Cc4ccc(Cl)cc4)c3C)noc1-2	-79*	x	-10%[46.1 µM]	x	-26%	-4%[46.1 µM]
CCCn1nc(NC(=O)COC)c2cc3cccc(C)c3nc21	-13	11µM*	x	6%	-21%	x
O=C(c1ccc(F)cc1)N1CCC(C(=O)N2CCN(Cc3ccc4c(c3)OCO4)CC2)CC1	-1	u	8%	x	-24%	-2%
Cc1ccc2c(c1)c1c3n2CCN(C(=O)c2cccc(C(F)(F)F)c2)C3CCC1 (centres undefined)	-36	x	-14%[46.1 µM]	x	-25%	-28%[46.1 µM]
CSc1ccc(C2=CC(=O)C[C@H](c3ccc4c(c3)OCO4)C2)cc1	-64*	17%	x	x	-2%	x
CCc1c2c(nc3ccc4c(c13)OCCO4)-c1nc3ccccc3c(=O)n1C2	x	x	x	-6%	x	x
CC(=O)N1c2ccc(S(=O)(=O)NCC3CCC(C(=O)Nc4ccc(C)c(C)c4)CC3)cc2CC1C (centres undefined)	-17	x	7%[46.1 µM]	x	18µM*	x
OC[C@H]1O[C@@H](O[C@@H]2OC=C[C@H]3[C@H](O)[C@@H]4O[C@]4(CO)[C@@H]23)[C@H](O)[C@@H](O)[C@@H]1O	x	x	x	4%	x	x
COC(=O)C1=C(C)N(Cc2ccccc2)C2=C(C(C)=O)C(c3ccccc3)[C@@](O)(C(=O)OC)C(=O)N2C1c1ccccc1 (some centres undefined)	x	x	x	-1%[12.9 µM]	x	x
Fc1ccc(-c2cc(-c3ccccc3)nc(-n3cccn3)n2)cc1	-61*	u	-12%[46.1 µM]	3%	u	u
COc1ccccc1-c1cc2nc(-c3ccccc3)cc(N3CCN(C(=O)c4ccoc4)CC3)n2n1	-103*	x	x	x	7.9µM*	x
Nc1ccc(C#Cc2ccccc2)cc1	-14	u	19%	9%	17%	-22%
Cc1ccc(-c2c(CN3CCN(c4cccc(C(F)(F)F)c4)CC3)csc2C)cc1	-14	x	7%[46.1 µM]	x	-17%	x
CC(C)(C)N(NC(=O)Nc1ccc(F)cc1)C(=O)c1ccccc1	15	0%	0%	1%	-11%	-7%
O=C(CCCN1C(=O)/C(=C/c2cccc(Br)c2)SC1=S)NCCCN1CCOCC1	-90*	-14%	-9%[46.1 µM]	x	-2%	u
CC1(C)N=C(N)N=C(N)N1c1cccc(C(=O)O)c1	u	11%	28%	-6%	u	30%
O=C(/C=C/c1ccc(F)cc1)NCc1cccs1	16	1%	u	0%	54%	-8%
COc1ccc(OC)c2c(C)c(C)[nH]c12	20	10µM*	x	-29%	40%	x
